In all, about 420,000 compounds went through this assay and about 50,000 (12%) were called active. A call without a number means that no potency is given here. About 26% were inconclusive and are not listed. Calls follow the shape of the dose curve; as a rule, active = well fitted inhibition curve with a large enough effect; inconclusive = small, poorly fitted or top-dose-only effect; inactive = flat fitted curve, though single readings scatter. The full list was thinned out, with actives kept by preference.
Test: qHTS for Inhibitors of human tyrosyl-DNA phosphodiesterase 1 (TDP1): qHTS in cells in presence of CPT; also: nearly all actives have a fitted effect of over 55% in size
Conditions: chicken DT40 Tdp1-/-;hTDP1 cells + 20 nM CPT, ATP luminescence, 48 h; series mostly up to 46.2 µM
Outline: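 Chicken DT40 Tdp1-/- cells stably complemented with human TDP1 were seeded at 400 cells/well in medium containing 20 nM camptothecin, exposed to pin-transferred compounds, and grown at 37 °C for at least 48 hr. Viability was read as ATP luminescence.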
Potency is read from the fitted curve at half-maximal effect.

Row | SMILES | Potency
1 | O=C1NC[C@H](CCCCN2CCN(CCc3ccccc3)C(=O)C2=O)N(CC2CCCCC2)C1=O | inactive
2 | CCN(CC)S(=O)(=O)c1cccc(C(=O)NCC(=O)OCC(=O)NCc2ccccc2)c1 | inactive
3 | COCCN(C(=O)CCC(=O)Nc1nccs1)C(C(=O)NCCC(C)C)c1ccc(F)cc1 (stereo not drawn) | inactive
4 | O=C(COc1ccccc1Cl)Nc1ccccc1C(=O)NC1CC1 | 23.1 µM (active)
5 | O=C(CNS(=O)(=O)c1ccc2c(c1)OCCCO2)N1CCN(c2ccc(F)cc2)CC1 | 20.6 µM (active)
6 | Cc1cc(NC(=O)CSCc2nc(-c3cccc(Cl)c3)oc2C)no1 | inactive
7 | COc1cccc(C(=O)NC2=NC(c3ccc(N(C)C)cc3)CC(=O)N2)c1 (stereo not drawn) | inactive
8 | O=[N+]([O-])c1ccccc1/C=C/CN1CCCC(CO)C1 (stereo not drawn) | inactive
9 | Cc1ccc(-c2noc(-c3nnn(-c4cccc(C(F)(F)F)c4)c3N)n2)cc1 | inactive
10 | COc1ccc(N(CC(=O)N2CCCCCC2)S(=O)(=O)c2ccccc2)cc1 | inactive
11 | COc1ccc(CCN2C(=O)C3CC=C(C)CC3C2=O)cc1OC (stereo not drawn) | inactive
12 | COc1cccc(N2CC(NS(=O)(=O)c3cccs3)CC2=O)c1 (stereo not drawn) | inactive
13 | CCOc1ccc(C(C(=O)NCCOC)N(CCOC)C(=O)CCC(=O)Nc2ccccn2)cc1 (stereo not drawn) | inactive
14 | O=C(O)CSCc1nc2ccccc2s1 | inactive
15 | O=C(O)COc1ccc(/C=N/O)cc1Br | inactive
16 | CC1(C(=O)Nc2ccc3c(c2)OCCO3)CSCC(=O)N1CCOc1ccccc1 (stereo not drawn) | inactive
17 | COc1cc2c(cc1OC)C(Cc1cc(OC)c(OC)cc1[N+](=O)[O-])=NCC2 | 5.17 µM (active)
18 | CC(C)(C)c1cc2cccnc2n1Cc1ccccc1 | inactive
19 | CCOc1ccc(NC(=O)CC(Cc2ccc(Cl)cc2)C(=O)O)cc1 (stereo not drawn) | inactive
20 | COc1ccc(C(=O)COC(=O)C(O)c2ccccc2)c(OC)c1 (stereo not drawn) | inactive
21 | Cc1cc2c(cc1S(=O)(=O)CCC(=O)NCc1ccccc1)OCC(=O)N2 | inactive
22 | CCOc1cc2ccccc2cc1C(=O)Nc1ccccn1 | inactive
23 | O=C1NC(c2ccccc2)Oc2ccccc21 (stereo not drawn) | inactive
24 | CC(CCc1ccccc1)NC(=O)c1cnc(Cl)c(Cl)c1 (stereo not drawn) | inactive
25 | Cc1cc(C(F)(F)F)nn1-c1nc(-c2ccco2)cc(C(F)(F)F)n1 | inactive

Row | SMILES | Potency
26 | CCCN1CCc2nc(N3CCN(C)CC3)ncc2C1 | inactive
27 | Cc1nn(-c2ccc(F)cc2)c(Cl)c1/C=C(/CCC(=O)O)c1nc2ccccc2s1 | inactive
28 | COc1ccc(N2C(=O)NC(NS(=O)(=O)c3ccc(Cl)cc3)(C(F)(F)F)C2=O)cc1 (stereo not drawn) | inactive
29 | O=C(NC1CC1)C1=C[C@H](c2coc3ccccc3c2=O)C[C@H](OCCCCO)O1 | inactive
30 | CCOc1ccc(N(Cc2ccccc2)C(=O)c2nc(S(C)(=O)=O)ncc2Cl)cc1 | 0.58 µM (active)
31 | COc1ccc2oc(-c3cccc(NC(=O)CSc4ccc(Cl)cc4)c3)nc2c1 | 20.6 µM (active)
32 | Cc1cc(O)ccc1NC1=CC(=O)CC(C)(C)C1 | inactive
33 | O=C(CC1CCCCC1)NCc1ccccc1 | inactive
34 | Cc1cc(C)cc(NS(=O)(=O)c2ccc3[nH]cc(C(=O)N4CCCCC4)c(=O)c3c2)c1 | inactive
35 | CC1CC(C)CN(CCOc2cccc3ccccc23)C1 (stereo not drawn) | inactive
36 | CC(Sc1nncn1C)C(=O)NCCC1=CCCCC1 (stereo not drawn) | inactive
37 | CCOC(=O)C1CCCN(C(=O)Cn2ncc3c(=O)oc4ccc(C)cc4c32)C1 (stereo not drawn) | inactive
38 | CN(C)c1ccc(NC(=O)CN2C3CCCC2CC(NC(=O)c2ccccc2)C3)cc1 (stereo not drawn) | inactive
39 | O=C(OCCN1C(=O)c2ccccc2C1=O)Oc1ccccc1 | inactive
40 | CC1(C)NC(=O)N(CC(=O)Nc2ccc(-c3ccccc3)cc2)C1=O | inactive
41 | COc1ccc(OCCCC(=O)Oc2ccc(OC)cc2)cc1 | inactive
42 | Cc1ccc(C(=O)O)c(NC=O)c1OCc1ccccc1 | inactive
43 | COc1cccc(NC(=O)COc2cccnc2[N+](=O)[O-])c1 | inactive
44 | O=C(NCc1ccccc1)[C@@H]1CSC2c3ccccc3C(=O)N21 (stereo partly drawn) | inactive
45 | Cc1cccc(NC(=O)CSC(N)=O)c1C | 25.9 µM (active)
46 | O=S(=O)(Nc1ccccc1)c1ccc(NS(=O)(=O)c2cccs2)cc1 | inactive
47 | O=C(O)C1CCCN1c1nc(Cl)ccc1[N+](=O)[O-] (stereo not drawn) | inactive
48 | Cc1nn(Cc2ccccc2)c(C)c1CNC(=O)c1ccc(F)c(S(=O)(=O)N2CCOCC2)c1 | inactive
49 | Cc1cc(C)cc(NC(=O)CSc2oc(-c3ccccc3)nc2S(=O)(=O)c2ccc(Cl)cc2)c1 | 5.17 µM (active)
50 | CCCCN(CC)CCCNC(=O)c1nn(C)c2c1CS(=O)(=O)c1ccccc1-2 | inactive

Row | SMILES | Potency
51 | CN(C)/C=C(/C(=O)c1ccccc1)S(=O)(=O)c1ccc(Cl)cc1 | inactive
52 | NC(=O)CSc1nnc(NC(=O)c2ccc(Br)o2)s1 | inactive
53 | O=C(N[C@@H](Cc1c[nH]c2ccccc12)C(=O)O)OCC1c2ccccc2-c2ccccc21 | inactive
54 | CC1CCC2(CC1)NC(=O)N(CC(=O)NCc1ccco1)C2=O (stereo not drawn) | inactive
55 | O=C(NCCc1ccc(C(F)(F)F)cc1)c1ccc2c(c1)OCO2 | inactive
56 | Cc1ccc(CNC(=O)C(=O)c2cn(CC(=O)N3CCOCC3)c3ccccc23)cc1 | inactive
57 | CCN(Cc1ccccc1)S(=O)(=O)c1cc2c3c(c1)CCN3C(=O)CC2 | inactive
58 | COc1cc(OC)cc(-c2sc3ccc(OC)cc3c2-c2ccc3cc[nH]c3c2)c1 | inactive
59 | Cc1ccc(/C=C/C(=O)OCC(=O)Nc2cccnc2Cl)cc1 | inactive
60 | C/C(=N\NC(=O)Cc1ccc(Cl)cc1)c1ccccn1 | 1.46 µM (active)
61 | COC(=O)C1=CN(Cc2ccc(OC)cc2)C=C(C(=O)OC)C1c1ccc(O)c(OC)c1 | inactive
62 | Cc1ccc2c(c1)N(C(=O)CCC(=O)NCc1cccnc1)CCO2 | inactive
63 | Cc1cc2c(cc1C)[n+](C)cn2CC(O)COCC1CC=CCC1 (stereo not drawn) | 8.2 µM (active)
64 | Cc1ccc(-c2nn(-c3ccccc3)cc2C(=O)NC2CCC(O)CC2)cc1 (stereo not drawn) | inactive
65 | COC(=O)c1c(C)oc2ccc(N(C(=O)Oc3ccccc3)S(=O)(=O)c3ccccc3)cc12 | 20.6 µM (active)
66 | Cc1ccc(S(=O)(=O)N2CCN(Cc3cccc(C)c3O)CC2)cc1 | inactive
67 | CC1(C(=O)NS(=O)(=O)c2cccc(OC(F)F)c2)CCN1C(=O)COc1ccc(Cl)cc1 (stereo not drawn) | inactive
68 | CC[C@]1(c2ccccc2OC)C(=O)N(C(=O)OC)N1C(=O)OC | 20.6 µM (active)
69 | CCn1c(-c2cccnc2Cl)nc2cc(C)c(C)cc21 | inactive
70 | Cc1oc2c(c1C(=O)Nc1ccc(F)c(F)c1)C1=NCCN1C=N2 | inactive
71 | Nc1cc(=O)nc(SCc2ccccc2)n1Cc1ccco1 | inactive
72 | Cc1nn(-c2ncccn2)c2c1C(=O)CC(C)(C)C2Br (stereo not drawn) | 20.6 µM (active)
73 | CCCCC(CC)CNC(=O)C1CCN(S(=O)(=O)c2cccc3nsnc23)CC1 (stereo not drawn) | inactive
74 | CC(C)(CCl)C(=O)Nc1ccc(Sc2ccc(F)cc2)cc1 | 5.8 µM (active)
75 | Cc1ccc(C(=O)Oc2coc(CSc3nnc(NC(=O)c4cccs4)s3)cc2=O)cc1C | inactive

Row | SMILES | Potency
76 | CSc1ncccc1C(=O)NCC(c1ccco1)N1CCCCC1 (stereo not drawn) | inactive
77 | O=C1N(Cc2ccc3c(c2)OCO3)c2ccccc2C1(O)c1c[nH]c2ccccc12 (stereo not drawn) | 18.4 µM (active)
78 | CC(C)CCNC(=O)c1ccc2c(Cl)c3c(nc2c1)CCC3 | inactive
79 | CCCCCCCC1(C)NC(=O)N(CC(=O)Nc2cc(C)on2)C1=O (stereo not drawn) | inactive
80 | O=c1[nH]c(=O)n(Cc2ccco2)c2c1C(C(F)(F)F)(C(F)(F)F)N=C(c1ccco1)N2 | inactive
81 | CC(C)c1nnc(NC(=O)C2CC(=O)N(CCc3ccc(F)cc3)C2)s1 (stereo not drawn) | inactive
82 | Cn1nc(-c2ccccc2)c(CO)c1Sc1ccccc1 | inactive
83 | Cc1cc(O)c(C2(O)C(=O)Nc3ccccc32)cc1C (stereo not drawn) | inactive
84 | Cc1ccc(S(=O)(=O)N2CCN(C(=O)c3cc(S(=O)(=O)N4CCOCC4)ccc3F)CC2)cc1 | inactive
85 | CCOc1ccc(Nc2oc(/C=C/c3ccc(F)cc3)nc2C#N)cc1 | inactive
86 | Cc1nc2ccccc2nc1N/N=C/c1ccc(O)cc1O | 4.61 µM (active)
87 | CC(C)Oc1ccc(S(=O)(=O)N2CCOCC2)cc1NC(=O)C1CCCC1 | inactive
88 | COc1ccc(CNC(=O)[C@@H]2CC=C[C@@H]3CCN(C4CC4)C(=O)[C@@H]32)cc1 | inactive
89 | Cc1cc(C)cc(-n2ccnc2SCC(=O)Nc2nc3ccccc3s2)c1 | 18.4 µM (active)
90 | O=C1C[C@@H]2c3c(cccc3CN1Cc1ccccc1)C[C@@H](O)[C@H]2O | inactive
91 | Cc1nc(-c2ccc(F)cc2)c(CC(=O)N(C)CC(=O)Nc2c(C)cccc2C)s1 | inactive
92 | COc1ccc2[nH]c(C(=O)N/N=C/c3cc(OC)c(OC)c(OC)c3)cc2c1 | inactive
93 | O=C(c1ccncc1)N1CCN(S(=O)(=O)c2cccc([N+](=O)[O-])c2)CC1 | inactive
94 | Cc1ccc(OCC(=O)OCc2cc(=O)n3nc(C4CC4)sc3n2)cc1 | inactive
95 | CCOc1ccc(-c2nonc2NC(=O)c2oc3ccc(CC)cc3c2C)cc1 | 18.4 µM (active)
96 | CCc1ccc(OCC(=O)OC(C)C(=O)NC2CC2)cc1 (stereo not drawn) | inactive
97 | CCN(CC)CCOc1ccc2c(c1)C(=NNC(=O)c1ccccn1)c1cc(OCCN(CC)CC)ccc1-2 | 5.17 µM (active)
98 | COc1ccc(F)cc1C(=O)C1CCCN(C(=O)CCc2ccccn2)C1 (stereo not drawn) | 16.4 µM (active)

Reference: PubChem BioAssay AID686979 (National Center for Advancing Translational Sciences (NCATS), 2013)
